The values that follow come from PubChem BioAssay AID504332 (National Center for Advancing Translational Sciences (NCATS), 2011).

In all, about 350,000 compounds went through this assay and about 31,000 (8.9%) were called active. Where a call stands in place of a potency, no number is given. Roughly 15% stayed inconclusive and do not appear here. This is one part of a sample in which actives are shown more often than they occur. Unmarked numbers belong to inactive results. Calls follow the shape of the dose curve; as a rule, active = well fitted inhibition curve with a large enough effect; inconclusive = small, poorly fitted or top-dose-only effect; inactive = no such curve, though single readings can be large or run the other way.
Potency is read from the fitted curve at half-maximal effect.

Chain of Histone-lysine N-methyltransferase EHMT2 (Homo sapiens) (Q96KQ7 913-1193 limits assumed): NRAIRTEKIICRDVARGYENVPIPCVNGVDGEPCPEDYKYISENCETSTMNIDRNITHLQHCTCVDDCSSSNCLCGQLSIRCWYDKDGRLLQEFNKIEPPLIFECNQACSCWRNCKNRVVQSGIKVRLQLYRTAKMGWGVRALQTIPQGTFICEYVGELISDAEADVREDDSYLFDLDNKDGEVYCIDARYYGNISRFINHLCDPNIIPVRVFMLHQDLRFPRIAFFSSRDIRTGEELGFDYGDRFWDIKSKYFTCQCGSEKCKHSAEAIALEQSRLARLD

This test addresses Histone-lysine N-methyltransferase EHMT2 (Homo sapiens) (UniProt Q96KQ7). The test can be described thus: qHTS Assay for Inhibitors of Histone Lysine Methyltransferase G9a. Also: nearly all actives have a fitted effect of over 75% in size. As to conditions: G9a H3K9 monomethylation, AlphaScreen, 2 h; series mostly up to 59 µM. A digest of the protocol: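 Step 1: enzyme (final 20 nM) with compound, 15 min RT. Step 2: substrate peptide 500 nM and SAM 20 uM, 2 h RT. Step 3: anti-H3K9me1 antibody and AlphaScreen beads, 10 min, then plate read.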
Take `CC(Cc1ccccc1)C(=O)N(C)Cc1ccccc1` (stereo not given): the activity, negative = inhibition was -4.83% [at 102 µM].
Take `CCOC(=O)c1[nH]c2ccc(OC)cc2c1NC(=O)CCN1CCN(Cc2ccccc2)CC1`: the activity, negative = inhibition is -13.9% [at 2.33 µM].
On to `CCOC(=O)N1CCc2c(sc3c2C(=O)NC(c2ccccc2F)N3)C1` (stereo not given), for which the Potency result is “inactive”.
For `COc1ccccc1-n1nnnc1SCC(=O)NC(=O)Cc1ccccc1`, the activity, negative = inhibition was 17.7% [at 2.33 µM].
Consider `CCOc1ccc2[nH]c(=O)c(C(c3nnnn3CCOC)N3CCOCC3)cc2c1` (stereo not given), for which the activity, negative = inhibition is 8.47% [at 2.33 µM].
Still for that read-out and setting: next, `Cc1occc1C(=O)NC1CCCN(Cc2ccc(CC(C)C)cc2)C1` (stereo not given): 0.764% [at 102 µM]; `O=C(CSc1nncs1)NC1CCCc2ccccc21` (stereo not given): 3.13% [at 102 µM].
For the molecule `COc1cc(OC)cc(-c2nnc(N(C)C(=O)c3ccncc3)s2)c1`, the activity, negative = inhibition is -3.36% [at 102 µM].
On to `CCOC(=O)c1c(NC(=O)CCC(=O)NCc2ccco2)sc2c1CCCC2`, for which the Potency entry is “inactive”.
Still for that read-out and setting: in the case of `O=C(Nc1ccc(N2CCCC2=O)cc1)c1cncc(Br)c1` it was “inactive”.
For the molecule `COc1ccccc1C(=O)Nn1cnnc1`, the Potency entry was “inactive”.
For `O=C(Cc1ccccc1)Nc1sc2c(c1C(=O)Nc1ccc(Br)cc1)CCC2`, the Potency entry was “inactive”.
With `Cc1ccc(-n2c(-c3ccc(Cl)cc3)n[nH]c2=S)cc1`, the Potency was 1.41 µM (active).
The same measure, in the same setting: in the case of `O=C(CN1C(=O)CCn2nc(-c3ccccc3)cc21)NCc1ccccc1` it was “inactive”; in that of `COc1ccc(CCNc2nc(-c3ccc(F)cc3)cc(C(F)(F)F)n2)cc1OC`, “inactive”; in that of `Cc1ccc(S(=O)(=O)N2CCCCC2)cc1C(=O)N1CCN(CCO)CC1`, 11.2 µM (active).
For `COc1cc(C(=O)N2CCC(c3ccncc3)CC2)cc(OC)c1OC`, the Potency entry was “inactive”.
Same read-out and setting: in the case of `CC(C)c1ccc(NC(=O)CN(C)S(=O)(=O)c2ccc3c(c2)c(=O)n(C)c(=O)n3C)cc1` it was “inactive”; in that of `COCCn1c(CCC(=O)Nc2cc(C)ccc2C)nc2cccnc21`, “inactive”; in that of `COC(=O)C(C)Sc1nc2c(c(=O)n(C)c(=O)n2C)n1Cc1cccc(C)c1` (stereo not given), 20 µM (active).
For the molecule `CC(C)CC(=O)N1CCN(Cc2cccc(Cl)c2)CC1`, the Potency was 22.4 µM (active).
On the same count and under the same terms, in the case of `Cc1c(Cl)cccc1NC(=O)C(=O)NCCc1csc2nc(-c3ccccc3F)nn12` it was “inactive”; in that of `Cc1ccc(NC(=S)N(Cc2ccco2)C(C)c2cccs2)cc1` (stereo not given), “inactive”; in that of `S=c1nc2ccccc2c2nc(-c3cccnc3)[nH]n12`, 10 µM (active).
On the same count and under the same terms, next, `Cc1ccc(NC(=O)C(=O)NCc2ccco2)c(C)c1`: “inactive”; `COc1ccc(-n2c(-c3ccc(OC)c(OC)c3)n[nH]c2=S)cc1`: 5.62 µM (active).
Still for that read-out and setting: next, `Cc1cc2c(cc1C)[n+](C)cn2CC(O)COCC1CC=CCC1` (stereo not given): 39.8 µM (active); `COc1ccc(CCNC(=O)c2cc3cccc4c3n2CC(C)S4)c(OC)c1OC` (stereo not given): “inactive”; `Cc1cc(-c2cccs2)nc(-n2cccc2)n1`: “inactive”.
As to `O=C(COC(=O)CNS(=O)(=O)c1ccc(F)c(F)c1F)NC1CCCC1`, the Potency entry is “inactive”.
Still for that read-out and setting: next, `Cc1cc(C)c(-c2csc(NC(=O)CCCc3nc4ccccc4c(=O)[nH]3)n2)c(C)c1`: 50.1 µM (active); `COc1ccc(NC(=S)NCCN2CCC(C)CC2)cc1`: “inactive”.
Still for that read-out and setting: in the case of `COc1cccc(-c2nnc(SCC(=O)N3CCC(C)CC3)o2)c1` it was “inactive”.
Turning to `CCn1ccnc1CN1CCCC(C(=O)c2ccc3c4c(cccc24)CC3)C1` (stereo not given), the Potency is 35.5 µM (active).
Turning to `O=C(NCc1ccccc1Cl)c1ccc2c(=O)n(CC3CCCO3)c(=S)[nH]c2c1` (stereo not given), the Potency entry is “inactive”.
For the molecule `CN(CC(=O)Nc1ccc(OC(F)(F)F)cc1)C(=O)C1CCC1`, the activity, negative = inhibition was -37% [at 12.7 µM].
With `COc1ccccc1NC(=O)c1cc(C2CC2)nc2c1c(C)nn2-c1ccc(C)cc1`, the Potency entry was “inactive”.
`Cc1nc2ccccc2c(=O)n1Cc1ccc([N+](=O)[O-])cc1`: the Potency result was “inactive”.
Regarding `Cc1ccccc1C(OCC(O)CN1CCCCC1CCO)c1ccccc1` (stereo not given), the Potency result is “inactive”.
Still for that read-out and setting: in the case of `CCc1ccc(C2C(C#N)=C(N)N(N(C)C)C3=C2C(=O)CCC3)s1` (stereo not given) it was “inactive”.
On to `C=CCc1cccc2cc(C(=O)OCC)c(=O)oc12`, for which the Potency result is “inactive”.
Turning to `C/C(=N/Nc1ccc(Cl)cc1)c1cnnc(-c2ccccc2)n1`, the Potency was 39.8 µM (active).
Regarding `CC1(C(=O)NNC(=S)NCC2CCCO2)CC1(Cl)Cl` (stereo not given), the activity, negative = inhibition is 55.8% [at 102 µM].
Consider `CN(C)/N=C/c1cc(Cl)cc([N+](=O)[O-])c1O`, for which the Potency entry was “inactive”.
Consider `O=C(C1=C(O)C(=O)N(Cc2ccccc2)C1c1ccco1)c1ccco1` (stereo not given), for which the activity, negative = inhibition was 0.744% [at 12.7 µM].
In the case of `Cc1cccc(C(=O)NNC(=O)c2cccc([N+](=O)[O-])c2)c1`, the activity, negative = inhibition was -38.6% [at 102 µM].
The same measure, in the same setting: in the case of `NC(=O)NC(CC(=O)NNC(=O)c1ccccn1)c1ccc(Cl)cc1` (stereo not given) it was 54.7% [at 12.7 µM].
As to `Cc1ccc(C)c(OCCC(=O)OCC(=O)NC(=O)NCc2ccccc2)c1`, the Potency result was “inactive”.
The same measure, in the same setting: next, `CCOc1ccc(OCc2ccc(C(=O)Nc3cccc(C)n3)o2)cc1`: 44.7 µM (active); `CCCNC(=O)C1CCN(c2nc3ccc(C)cc3[nH]2)CC1`: “inactive”.
On to `C/C(N)=C(/C#N)C(=O)COC(=O)C1=NN(c2ccccc2)C(=O)CC1`, for which the Potency entry is “inactive”.
Consider `O=C(Nc1c(-c2ccc(F)cc2)nc2ccccn12)c1cccc(F)c1`, for which the Potency result was “inactive”.
For the molecule `Cc1ccc(S(=O)(=O)N(Cc2cccc([N+](=O)[O-])c2)C(=O)N2CCN(C)CC2)cc1`, the activity, negative = inhibition was 6.51% [at 2.33 µM].
In the case of `Cc1nc2ccccc2c(C)c1C(=O)c1ccc(F)cc1`, the Potency was 50.1 µM (active).
Same read-out and setting: next, `O=S(=O)(NCCc1ccc(Cl)cc1)c1cccs1`: “inactive”; `Cc1ccc(C)c(N2C(=O)N(Cc3c(F)cccc3Cl)c3ccccc3S2(=O)=O)c1`: “inactive”.
Same read-out and setting: next, `COc1ccc(OC)c(NC(=O)C2CCCN(S(=O)(=O)c3ccc4c(c3)CCCC(=O)N4)C2)c1` (stereo not given): “inactive”.
The same measure, in the same setting: in the case of `COc1ccc(C(CC(=O)Nc2ccc(C)cc2)NC(=O)C(F)(F)F)cc1` (stereo not given) it was 79.4 µM (active).
In the case of `O=C(O)c1ccc(Cn2c(=S)[nH]c3cc(Cl)ccc3c2=O)cc1`, the Potency is 39.8 µM (active).
Turning to `CCn1cc(C(=O)Nc2cc(C)ccc2C)c(=O)c2ccc(C)nc21`, the Potency entry was “inactive”.
